Hits are enriched below; roughly 19% of the tested compounds scored in any of these assays.
Shiga toxin inh – inhibitors of Shiga toxin in Vero cells | inhibition, % at 38.7 µM | hit rate 9.2% among 290,000 | Vero cells, Shiga toxin protein synthesis inhibition reporter | AID 2315; in the data active = inhibition mostly above about 28%, no sharp cut-off; inactive = mostly below about 43%; also: 0% is about no effect
Cycloheximide cs – affects cycloheximide protein synthesis inhibition readout, counter-screen; cell reporter, cycloheximide protein synthesis inhibition counterscreen; max response, %; hit rate 12% among 300,000; AID 2314; in the data active = max response mostly above about 13%, no sharp cut-off; inactive = mostly below about 14%; also: read at 38.3 µM for the half of the compounds with a filed dose; 0% is about no effect
Pf growth 48h – inhibits P. falciparum growth in the first generation, 48 h; P. falciparum luciferase growth in erythrocytes, 48 h; hit rate 5.9% among 310,000; Potency, µM (doses to about 28.7 µM), for the others: at the highest dose activity change, negative = inhibition, hits mostly inhibitors; AID 504832; also: potency is read from the fitted curve at half-maximal effect; % is scaled to controls: 0 for no effect and ±100 for the full control effect
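Here the parasites carry a stable luciferase gene and grow inside erythrocytes in Albumax-based RPMI medium with compound for one erythrocytic cycle. Activity is scored as loss of luminescent signal.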
LASV entry inh – Lassa virus entry inhibition. Lassa virus pseudotype entry inhibition, cell reporter. hit rate 1.2% among 300,000. Potency, µM (doses to about 37.9 µM), without a hit: top-dose activity change, negative = inhibition, most hits filed as inhibitors. AID 540256; calls by dose curve; tested in HEK293 cells; also: potency is read from the fitted curve at half-maximal effect; % is scaled to controls: 0 for no effect and ±100 for the full control effect; nearly all actives have a fitted effect of over 50% in size
Pf growth 96h – P. falciparum growth inhibition at 96 hour, primary screen for plastid delayed-death inhibitors; P. falciparum luciferase reporter growth, 96 h; hit rate 6.9% among 320,000; AID 504834; Potency, µM (top dose mostly 28.7 µM), for inactives: at the top dose activity change, negative = inhibition, hits mostly inhibitors; also: potency is read from the fitted curve at half-maximal effect; % is scaled to controls: 0 for no effect and ±100 for the full control effect
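Delayed-death screen, second-generation endpoint: infected erythrocytes, 2% hematocrit, 0.05% parasitemia final; 96 hours at 37 C, 5% CO2; luciferase detection reagent; luminescence decrease equals reduced growth.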
MARV entry inh – Marburg virus entry inhibition; Potency, µM (titrated, usually from 37.8 µM), inactives show top-dose activity change, negative = inhibition, usual class: inhibitors; AID 540276; Marburg virus pseudotyped entry inhibition, cell reporter; hit rate 1.8% among 300,000; calls by dose curve; tested in HEK293 cells; also: potency is read from the fitted curve at half-maximal effect; % is scaled to controls: 0 for no effect and ±100 for the full control effect
The depositor's hits bear a star; u = inconclusive; x = no result given; + = active, no number; [ ] = dose if it differs, or a comment. Unless noted, calls follow the shape of the dose curve; as a rule, active = well fitted inhibition curve with a large enough effect; inconclusive = small, poorly fitted or top-dose-only effect, or another doubt; inactive = no such curve, though single readings can be large or run the other way.

SMILES	Shiga toxin inh	Cycloheximide cs	Pf growth 48h	LASV entry inh	Pf growth 96h	MARV entry inh
Cc1cc(C)cc(NC(=S)N2CC(C)OC(C)C2)c1 (stereo not given)	-5.9	-2.3	-6.8%	10.4%[46.1 µM]	2.08µM*	10.3%[46.1 µM]
Cc1cc(O)c(C(c2ccccc2)N2CCCCC2)c(=O)n1Cc1ccco1 (stereo not given)	x	x	x	3.4%[46.1 µM]	x	x
COc1ccc(NC(=O)NNC(=O)c2cc3ccccc3cc2O)cc1	-10.8	1.1	5.6%	x	35.3%	x
Cc1ccc(S(=O)(=O)NC(=S)NC2CCCCC2)cc1	-4.2	-2.9	-25.4%	11.6%	0.4%	9.2%[46.1 µM]
CN(C)c1ccc(/C=C/c2nc3ccccc3c(=O)n2CCO)cc1	17.3	9.6	u	x	u	x
CC1CN(C(=O)CCC(=O)NCc2ccccc2)c2ccccc2O1 (stereo not given)	5.9	5.5	12.5%	x	-3.2%	x
COc1cccc(NC(=O)N2CCCC2C(=O)NCc2ccccc2F)c1 (stereo not given)	22.8	-0.6	14.9%	x	10.4µM*	x
COc1ccc(-c2nnc(N)s2)cc1OC	x	x	x	-13.1%[46.1 µM]	x	11.5%[46.1 µM]
OCC1(Cc2cccc(C(F)(F)F)c2)CCN(Cc2cc3ccccc3o2)CC1	-3.1	-4.1	u	1.3%	-20.9%	u
CC(C)(C)OC(=O)NCCCC[C@@H](C(=O)NCCCCCCCCCCC(=O)N1CCN(C(=O)OC(C)(C)C)CC1)n1cc(CCO)nn1	x	x	1.85µM*	x	2.62µM*	x
Cc1cc(C)c2cc(CN(Cc3ccco3)C(=S)NCC3CCCO3)c(=O)[nH]c2c1 (stereo not given)	-1.2	0.9	2.08µM*	x	u	x
Cc1nn(C)c(C)c1NC(=O)CCl	-10.1	-4.4	u	11.2µM*	12.6%	2.7%[46.1 µM]
Fc1ccc(-n2ncc3c(NC4CCCCCC4)ncnc32)cc1	x	x	x	-4.3%[46.1 µM]	x	x
Clc1ccc(OCCCc2nc(-c3cccnc3)no2)c(Cl)c1	-13.0	13.9	6.0%	11.4%	9.28µM*	-4.4%
O=C(CC1NCCc2ccccc21)Nc1ccc(Oc2ccccc2)cc1 (stereo not given)	-12.6	14.9	352.2%	6.3%	u	u
CCc1cc2c(=O)c(-c3ccc4c(c3)OCO4)coc2c(CN(C)C)c1O	8.4	-3.0	9.28µM*	x	13.1µM*	x
CC(=O)Nc1ccc(-c2csc(Nc3ccc(S(N)(=O)=O)cc3)n2)cc1	-6.7	6.3	u	-5.7%	-1.0%	-14.1%[46.1 µM]
CN1C2=NCCN2C(=O)c2cc(Cl)ccc21	-5.1	-2.6	0.0%	6.8%	48.9%	-2.2%[46.1 µM]
Cc1cccc(/C=N/n2c(C)nc3ccccc3c2=O)c1	100.5*	22.1*	17.0%	x	50.5%	x
Cc1nn(C)c(C(=O)Nc2ccc3c(c2)OCO3)c1[N+](=O)[O-]	36.4	21.0*	-7.4%	x	u	x
N#Cc1c(Nc2ccccc2)sc(C(=O)c2ccc(F)cc2)c1N	8.7	-2.7	-0.7%	u	31.4%	-27.6%
CCC(=O)Nc1ccc(C(=O)Cn2ncc(Cl)c(Cl)c2=O)cc1	53.7*	46.0*	-20.6%	x	-8.8%	x
COc1cc2ccccc2cc1C(=O)NC(=S)Nc1ccc(C(=O)O)cc1	30.2	-0.1	-3.7%	-9.9%[46.1 µM]	9.1%	-0.8%[46.1 µM]
O=C(NCc1ccncc1)c1ccc2nc(Cc3ccccc3F)oc2c1	14.6	16.1*	15.1%	0.3%	u	-13.5%
Cc1ccc(NC(=S)NCc2ccc3c(c2)OCO3)c(C)c1	9.0	9.5	-8.1%	2.6%	10.7%	-4.2%[46.1 µM]
SMILES	Shiga toxin inh	Cycloheximide cs	Pf growth 48h	LASV entry inh	Pf growth 96h	MARV entry inh
Cn1nnnc1SC1CC(=O)N(c2ccccc2)C1=O (stereo not given)	-19.5	-2.9	2.2%	-16.6%	-45.3%	u
Clc1ccc2c(N/N=C/c3ccccc3Br)ccnc2c1	10.9	-2.8	0.657µM*	-1.4%	0.522µM*	u
CCOC(=O)C1CCN(S(=O)(=O)c2cc(Br)cc3c2N(C(C)=O)C(C)C3)CC1 (stereo not given)	-9.1	-0.5	8.28µM*	u	u	-4.1%
CC(NC(=O)c1ccc(Cl)s1)C1CCCO1 (stereo not given)	-15.3	-4.1	-10.6%	4.0%	x	-0.7%
CC1CCc2c(sc(NC(=O)c3cccs3)c2C(=O)O)C1 (stereo not given)	80.9*	47.3*	100.1%	x	27.6%	x
O=S(=O)(c1ccccc1)N(CC1CO1)c1cccc2ccccc12 (stereo not given)	12.8	4.7	11.7µM*	u	u	u
Cc1ccccc1OCc1nc(C#N)c(N2CCCC2)o1	37.3	4.0	u	-10.2%	-4.6%	-0.3%[46.1 µM]
O=C(Cn1c(=O)oc2cc(S(=O)(=O)NCc3ccccc3)ccc21)Nc1ccc(F)c(Cl)c1	x	x	x	8.4%[46.1 µM]	x	x
COC(=O)c1ccccc1NC(=O)CN1CCC(C(=O)c2ccc3c(c2)OCCO3)CC1	-9.3	-3.4	7.8%	-22.4%	1.47µM*	-11.6%
O=C(CC1SC(=O)N(c2ccccc2)C1=O)Nc1ccc(Br)cc1 (stereo not given)	50.9*	23.9*	-14.5%	3.1%	38.0%	0.8%
O=C(c1cnn2c(C(F)F)cc(C3CC3)nc12)N1CCOCC1	-27.9	-4.8	-0.8%	14.2%	2.1%	11.3%
Cc1c(-c2ccccc2)nnn1-c1ccc(F)cc1F	73.4*	45.0*	x	u	62.6%	u
CCOC(=O)c1c(SC)[nH]c2c(Cl)cccc2c1=O	4.2	-1.5	8.6%	-0.1%	38.4%	-3.2%
OCCCc1ccccc1	1.8	-5.6	x	x	x	x
Cc1ccc(S(=O)(=O)c2nc(S(=O)(=O)c3ccccc3)sc2NCCCOC(C)C)cc1	x	x	x	-32.6%[46.1 µM]	x	3.98µM*
CCOC(=O)c1[nH]c2ccc(OC)cc2c1NC(=O)OC	-11.1	0.7	46.5%	-7.7%	6.5%	-9.7%
O=C(N/N=C/c1ccc([N+](=O)[O-])o1)c1ccc2c(c1)OCO2	8.8	8.8	u	x	u	x
O=C1C=C(NCc2ccccc2)c2ccccc2C1=O	80.5*	56.2*	u	u	-4.6%	u
Cc1ccc(NS(=O)(=O)c2c(C)nc3sc(C)cn3c2=O)c(C)c1	x	x	x	13.7%[46.1 µM]	x	x
Cc1c(NCc2cc(Cl)cc(Cl)c2O)c(=O)n(-c2ccccc2)n1C	-9.7	-2.7	x	8.3%	-19.1%	u
Cc1c(NC(=O)C2CC(c3c(F)cccc3Cl)=NO2)c(=O)n(-c2ccccc2)n1C (stereo not given)	-1.6	0.4	22.5%	u	14.4%	21.5%
CSc1nc(NCc2ccco2)c2ccccc2n1	14.4	-3.8	x	2.3%	-31.6%	-21.7%
Cc1cccc(C)c1NC(=O)/C(C#N)=C/c1ccsc1	-6.0	-3.1	0.0%	13.3%	u	u
CCOc1ccc(NC(=O)C(c2ccccn2)N(C(=O)CCl)c2ccc(OCC)cc2)cc1 (stereo not given)	+	48.7*	-81.8%	-3.5%	5.1%	u
